From PubChem BioAssay AID1159580 (chemical genetic matrix, 2015)
Several values for one entry are separate records, joined by “and”; a condition that tells them apart may be missing. Equal values may be shown once. About 2,000 (36%) of roughly 5,500 compounds were called active. Roughly 18% stayed inconclusive and do not appear here. Rule as the data show it: active = normalized growth mostly below about 0.91 (no sharp cut-off); inconclusive = no clear call, values can overlap the other calls; inactive = mostly above about 0.92. The list shows a part of the results.

Assay: chemical genetic growth profiling, strain panel (AID 1159580);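 also: tested at 20 µM; growth read once vehicle control cultures reached saturation at 30 °C; 1 = growth at the plate median or of vehicle wells; lower values mean less growth of the strain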
Conditions: S. cerevisiae deletion strains, growth OD
[1] = locus YAL013W, strain DEP1, stronger effect = lower value
[2] = locus YBR229C, strain ROT2, stronger effect = lower value
[3] = locus YDL101C, strain DUN1, stronger effect = lower value
[4] = locus YDL134C, strain PPH21, stronger effect = lower value
[5] = locus YEL061C, strain CIN8, stronger effect = lower value
[6] = locus YGR229C, strain SMI1, stronger effect = lower value
[7] = locus YHR030C, strain SLT2, stronger effect = lower value
[8] = locus YJR043C, strain POL32, stronger effect = lower value
[9] = locus YJR075W, strain HOC1, stronger effect = lower value
[10] = locus YLR039C, strain RIC1, stronger effect = lower value
[11] = locus YLR262C, strain YPT6, stronger effect = lower value
[12] = locus YMR263W, strain SAP30, stronger effect = lower value
[13] = locus YMR307W, strain GAS1, stronger effect = lower value
[14] = locus YNL153C, strain GIM3, stronger effect = lower value
[15] = locus YPL055C, strain LGE1, stronger effect = lower value
[16] = locus YPL241C, strain CIN2, stronger effect = lower value

Measured: normalized growth

Nc1ccc(S(=O)(=O)c2ccc(N)cc2)cc1
inactive: [1] 1.01 | locus YAL021C, strain ccr4, stronger effect = lower value 0.99 | locus YAL026C, strain drs2, stronger effect = lower value 1 | locus YAL030W, strain snc1, stronger effect = lower value 0.976 | locus YBL061C, strain skt5, stronger effect = lower value 0.993 | locus YBR009C, strain hhf1, stronger effect = lower value 1 | locus YBR021W, strain FUR4, stronger effect = lower value 1.04 | locus YBR023C, strain chs3, stronger effect = lower value 0.979 | locus YBR171W, strain sec66, stronger effect = lower value 1 | [2] 1.01 | locus YBR231C, strain swc5, stronger effect = lower value 0.975 | locus YBR279W, strain paf1, stronger effect = lower value 0.983 | locus YCL011C, strain gbp2, stronger effect = lower value 0.999 | locus YCL016C, strain dcc1, stronger effect = lower value 0.997 | locus YCL029C, strain bik1, stronger effect = lower value 1.03 | locus YCL069W, strain vba3, stronger effect = lower value 1.01 | locus YCR088W, strain abp1, stronger effect = lower value 1.01 | locus YDL005C, strain med2, stronger effect = lower value 0.98 | locus YDL035C, strain GPR1, stronger effect = lower value 1.03 | locus YDL040C, strain nat1, stronger effect = lower value 0.991 | locus YDL074C, strain BRE1, stronger effect = lower value 1.02 | [3] 1.02 | [4] 1.02 | locus YDL185W, strain tfp1, stronger effect = lower value 1.02 | locus YDL192W, strain arf1, stronger effect = lower value 1.01 | locus YDR001C, strain nth1, stronger effect = lower value 1 | locus YDR069C, strain doa4, stronger effect = lower value 0.987 | locus YDR101C, strain arx1, stronger effect = lower value 0.987 | locus YDR137W, strain rgp1, stronger effect = lower value 1.01 | locus YDR159W, strain sac3, stronger effect = lower value 0.979 | locus YDR162C, strain NBP2, stronger effect = lower value 1.04 | locus YDR195W, strain ref2 0.939 | locus YDR297W, strain sur2, stronger effect = lower value 0.996 | locus YDR318W, strain mcm21, stronger effect = lower value 1.01 | locus YDR334W, strain swr1, stronger effect = lower value 0.986 | locus YDR335W, strain msn5, stronger effect = lower value 1 | locus YDR388W, stronger effect = lower value 1 | locus YDR392W, strain spt3, stronger effect = lower value 0.992 | locus YDR502C, strain sam2, stronger effect = lower value 1 | locus YEL003W, strain gim4, stronger effect = lower value 1.01 | locus YEL037C, strain rad23, stronger effect = lower value 1.01 | locus YEL061C, strain CIN8 (second series), stronger effect = lower value 1 | [5] 1.01 | locus YER015W, strain faa2, stronger effect = lower value 0.999 | locus YER016W, strain bim1, stronger effect = lower value 0.991 | locus YER110C, stronger effect = lower value 0.993 | locus YER111C, strain swi4, stronger effect = lower value 1.02 | locus YER155C, strain BEM2 (second series), stronger effect = lower value 0.954 | locus YER155C, strain BEM2, stronger effect = lower value 1.02 | locus YER167W, strain BCK2, stronger effect = lower value 1.02 | locus YFR010W, strain ubp6, stronger effect = lower value 0.988 | locus YGL078C, strain dbp3, stronger effect = lower value 0.993 | locus YGL086W, strain mad1, stronger effect = lower value 1 | locus YGL167C, strain pmr1, stronger effect = lower value 0.995 | locus YGL173C, strain kem1, stronger effect = lower value 0.979 | locus YGL227W, strain vid30, stronger effect = lower value 1.01 | locus YGL240W, strain doc1, stronger effect = lower value 0.988 | locus YGL248W, strain PDE1, stronger effect = lower value 1.02 | locus YGL253W, strain hxk2, stronger effect = lower value 0.99 | locus YGR135W, strain pre9, stronger effect = lower value 1.01 | [6] 1.03 | locus YGR252W, strain gcn5, stronger effect = lower value 1.01 | locus YHR013C, strain ard1, stronger effect = lower value 0.973 | locus YHR027C, strain rpn1, stronger effect = lower value 0.991 | [7] 1.02 and 1.01 | locus YHR079C, strain IRE1 (second series), stronger effect = lower value 1.01 | locus YHR079C, strain IRE1, stronger effect = lower value 1.03 | locus YHR094C, strain hxt1, stronger effect = lower value 1.01 | locus YHR129C, strain ARP1, stronger effect = lower value 1.01 | locus YHR142W, strain chs7, stronger effect = lower value 1.01 | locus YHR200W, strain rpn10, stronger effect = lower value 1 | locus YIL066C, strain RNR3, stronger effect = lower value 1.02 | locus YIL073C, strain SPO22, stronger effect = lower value 1.03 | locus YIL125W, strain kgd1, stronger effect = lower value 1.01 | locus YIR030C, strain dcg1, stronger effect = lower value 1.01 | locus YJL092W, strain hpr5, stronger effect = lower value 0.998 | locus YJL095W, strain BCK1 (second series), stronger effect = lower value 0.983 | locus YJL095W, strain BCK1, stronger effect = lower value 1.02 and 1.03 | locus YJL115W, strain asf1, stronger effect = lower value 1 | locus YJL129C, strain trk1, stronger effect = lower value 0.991 | locus YJL134W, strain LCB3, stronger effect = lower value 1.03 | locus YJL154C, strain vps35, stronger effect = lower value 0.987 | locus YJL164C, strain tpk1, stronger effect = lower value 0.987 | locus YJL166W, strain qcr8, stronger effect = lower value 1 | locus YJL168C, strain set2, stronger effect = lower value 0.996 | locus YJL187C, strain SWE1 (second series), stronger effect = lower value 1.01 | locus YJL187C, strain SWE1, stronger effect = lower value 1 | [8] 1.01 | locus YJR066W, strain TOR1, stronger effect = lower value 0.98 | [9] 1.02 | locus YKL009W, strain mrt4, stronger effect = lower value 0.988 | locus YKL068W, stronger effect = lower value 1.01 | locus YKL085W, strain MDH1 (second series), stronger effect = lower value 1.01 | locus YKL085W, strain MDH1, stronger effect = lower value 1.01 | locus YKL160W, strain elf1, stronger effect = lower value 0.988 | locus YKR001C, strain vps1, stronger effect = lower value 0.994 | locus YKR026C, strain gcn3, stronger effect = lower value 0.99 | locus YKR091W, strain srl3, stronger effect = lower value 1 | locus YLL001W, strain dnm1, stronger effect = lower value 0.991 | locus YLL026W, stronger effect = lower value 0.987 | locus YLL041C, strain sdh2, stronger effect = lower value 1.01 | locus YLR027C, strain aat2, stronger effect = lower value 1 | [10] 0.972 | locus YLR058C, strain SHM2, stronger effect = lower value 1.02 | locus YLR102C, strain apc9, stronger effect = lower value 1.01 | locus YLR113W, strain HOG1, stronger effect = lower value 1.05 | locus YLR221C, strain rsa3, stronger effect = lower value 0.984 | locus YLR258W, strain gsy2, stronger effect = lower value 0.999 | locus YLR262C, strain YPT6 (second series), stronger effect = lower value 0.966 | [11] 1.02 | locus YLR268W, strain sec22, stronger effect = lower value 1.01 | locus YLR320W, strain mms22, stronger effect = lower value 0.995 | locus YLR330W, strain CHS5, stronger effect = lower value 1.02 | locus YLR342W, strain FKS1 (second series), stronger effect = lower value 1.03 | locus YLR342W, strain FKS1, stronger effect = lower value 0.996 | locus YLR357W, strain rsc2, stronger effect = lower value 0.969 | locus YLR370C, strain arc18, stronger effect = lower value 0.992 | locus YLR371W, strain rom2, stronger effect = lower value 1.01 | locus YLR384C, strain iki3, stronger effect = lower value 0.987 | locus YLR418C, strain cdc73, stronger effect = lower value 1 | locus YML016C, strain PPZ1, stronger effect = lower value 1.01 | locus YML032C, strain rad52, stronger effect = lower value 0.999 | locus YML120C, strain ndi1, stronger effect = lower value 0.999 | locus YML124C, strain tub3, stronger effect = lower value 1.02 | locus YMR058W, strain fet3, stronger effect = lower value 1 | locus YMR078C, strain ctf18, stronger effect = lower value 1.01 | locus YMR125W, strain sto1, stronger effect = lower value 1 | locus YMR129W, stronger effect = lower value 0.996 | locus YMR205C, strain PFK2, stronger effect = lower value 0.976 | locus YMR223W, strain ubp8, stronger effect = lower value 0.994 | locus YMR231W, strain pep5, stronger effect = lower value 0.986 | [12] 1.01 | [13] 1.08 | locus YNL067W, strain RPL9B, stronger effect = lower value 1.02 | locus YNL071W, strain lat1, stronger effect = lower value 0.997 | [14] 1.01 | locus YNL183C, strain NPR1, stronger effect = lower value 0.98 | locus YNL209W, strain ssb2, stronger effect = lower value 1 | locus YNL233W, strain BNI4, stronger effect = lower value 1.02 | locus YNL248C, strain rpa49, stronger effect = lower value 0.951 | locus YNL250W, strain rad50, stronger effect = lower value 0.985 | locus YNL271C, strain bni1, stronger effect = lower value 0.995 | locus YNL298W, strain CLA4, stronger effect = lower value 1 | locus YNL307C, strain MCK1, stronger effect = lower value 1 | locus YNL322C, strain KRE1 (second series), stronger effect = lower value 1 | locus YNR049C, strain mso1, stronger effect = lower value 1 | locus YNR052C, strain pop2, stronger effect = lower value 1.01 | locus YOL012C, strain htz1 0.692 | locus YOL147C, strain pex11, stronger effect = lower value 1.01 | locus YOR001W, strain rrp6, stronger effect = lower value 0.998 | locus YOR061W, strain CKA2, stronger effect = lower value 1.02 | locus YOR069W, strain VPS5, stronger effect = lower value 1.01 | locus YOR070C, strain gyp1, stronger effect = lower value 0.992 | locus YOR080W, strain dia2, stronger effect = lower value 0.984 | locus YOR083W, strain WHI5, stronger effect = lower value 0.984 | locus YOR106W, strain vam3, stronger effect = lower value 1.01 | locus YOR136W, strain idh2, stronger effect = lower value 1 | locus YOR144C, strain elg1, stronger effect = lower value 1.01 | locus YOR184W, strain ser1, stronger effect = lower value 1.02 | locus YOR231W, strain MKK1, stronger effect = lower value 1.04 | locus YOR265W, strain rbl2, stronger effect = lower value 0.987 | locus YOR270C, strain vph1, stronger effect = lower value 1.05 | locus YOR290C, strain snf2, stronger effect = lower value 0.99 | locus YOR316C, strain cot1, stronger effect = lower value 1 | locus YPL051W, strain arl3, stronger effect = lower value 0.977 | [15] 1.03 | locus YPL078C, strain atp4, stronger effect = lower value 0.998 | locus YPL106C, strain sse1, stronger effect = lower value 0.984 | locus YPL240C, strain hsp82, stronger effect = lower value 0.991 | [16] 1.01 | locus YPL256C, strain CLN2, stronger effect = lower value 1.02 | locus YPR119W, strain clb2, stronger effect = lower value 1.01 | locus YPR141C, strain kar3, stronger effect = lower value 1.02 | locus YPR163C, strain tif3, stronger effect = lower value 1.01 | locus YPR167C, strain met16, stronger effect = lower value 1.01 | strain wtn01, stronger effect = lower value 0.983

O=[N+]([O-])c1cc(Cl)ccc1S(=O)(=O)c1ccccc1
active: [10] 0.634 | [11] 0.705
inactive: [1] 0.987 | [2] 0.996 | locus YCL061C, strain MRC1, stronger effect = lower value 0.994 | [3] 0.98 | [4] 0.999 | locus YDR150W, strain NUM1, stronger effect = lower value 0.97 | [5] 0.969 | locus YGR078C, strain PAC10, stronger effect = lower value 0.993 | [6] 0.98 | [7] 0.836 | locus YHR087W, strain rtc3, stronger effect = lower value 1.02 | [8] 0.978 | [9] 0.995 | locus YLR058C, strain SHM2 (second series), stronger effect = lower value 0.996 | locus YLR085C, strain ARP6, stronger effect = lower value 0.796 | locus YML094W, strain GIM5, stronger effect = lower value 0.933 | locus YMR219W, strain ESC1, stronger effect = lower value 0.998 | [12] 0.996 | [13] 0.829 | [14] 0.985 | locus YNL298W, strain CLA4 (second series), stronger effect = lower value 0.955 | locus YNL322C, strain KRE1, stronger effect = lower value 0.987 | locus YNR030W, strain Alg12, stronger effect = lower value 0.974 | [15] 0.996 | [16] 0.958 | locus YPR135W, strain CTF4, stronger effect = lower value 0.803
